Measured values as given in PubChem BioAssay (Tox21).
“And” between values parts separate entries of the source, which are not always exact repeats. Identical values can stand only once. The source made the active and inactive calls. Where a call stands in place of a potency, no number is given. Calls come from the whole dose curve; as a rule, active = well fitted curve in the direction sought with a large enough effect in the repeat runs; inconclusive = weak or mixed curves; inactive = flat fitted curve, though single readings scatter.

assay: qHTS assay to test for compound auto fluorescence at 535 nm (green) in HEK293 cells (AID 720680); conditions: green autofluorescence 485/535 nm; series mostly up to 91.3 µM
Excerpt: U.S. Tox21 Program National Center for Advancing Translational Sciences [NCATS] NIH Chemical Genomics Center [NCGC] U.S. Environmental Protection Agency [EPA] National Institutes of Environmental Health Sciences [NIEHS] National Toxicology Program [NTP] U.S. Food and Drug Administration [FDA] Tox21 Assay Overview: Compound auto fluorescence often interferes with screening of the compound library against various biological targets and signaling pathways. Some of these compounds may have fluorophoric properties. Such properties may interfere with the assay outputs resulting in false positives and/or negatives. To decrease such complications and ensure the compound activities are relevant in terms of biological response, the Tox21 10K compound library was screened for auto fluorescence. From the fluorophores used as reporter signals in our screening assays, the auto fluorescence equivalencies of compounds against three fluorophores have been evaluated: Triamterene, Fluorescein and Rose Bengal sodium for blue, green and red fluorescence, respectively. The fluorescence intensities were measured using Excitation/Emission wavelengths at 405/460nm, 485/535nm and 540/590nm for blue, green and red labels, respectively. This assay includes the green fluorescence data.
Tox21 Assay Protocol Summary: 2,000 HEK293 cells in 5 uL of culture medium containing 10% dialyzed FBS per well were dispensed into black wall/clear bottom 1536-well plates using a Multidrop Combi Dispenser (Thermo Scientific). The assay plates were incubated for 4-5 hr at 37C to allow cell attachment to the well bottom, followed by the transfer of 23 nL compound or DMSO vehicle by a pintool work station (Kalypsys, San Diego, CA). After the assay plates were incubated overnight at 37C and 5% CO2, fluorescence intensities in the assay plates were measured by an Envision (PerkinElmer, Shelton, CT) plate reader using three labels for measuring blue, green and red fluorescence at […] 460, 535 and 590nm respectively.

Compound | Potency | fluorescence, % of fluorescein
O=C(/C=C/c1ccccc1)OCc1ccccc1 | inactive | 
OC1CCCCCCCCCCC1 | inactive | 
CNCCCC12CCC(c3ccccc31)c1ccccc12 | inactive | 
Oc1ccc(O)cc1 | inactive | 
CN(C)C(=N)N=C(N)N | inactive | 
CCOC(=O)C(C#N)=C(c1ccccc1)c1ccccc1 | inactive | 
Nc1ccc(S(=O)(=O)Nc2cnc3ccccc3n2)cc1 | inactive | 
Nc1ccccc1N | inactive | 
Nc1ccc(Nc2ccccc2)cc1 | inactive | 
c1cc(-c2ccncc2)ccn1 | inactive | 
NC=O | inactive | 
COc1ccc(C(=O)CC(=O)c2ccc(C(C)(C)C)cc2)cc1 | inactive | 
S=C(NC1CCCCC1)NC1CCCCC1 | inactive | 
CC(C)(C)NC(=O)[C@H]1CC[C@H]2[C@@H]3CC[C@H]4NC(=O)C=C[C@]4(C)[C@H]3CC[C@]12C | inactive | 
Nc1ncnc2nc[nH]c12 | inactive | 
C=CC(C)(CCC=C(C)C)OC(C)=O (stereo not given) | inactive | 
COC(=O)Nc1nc2ccc(S(=O)c3ccccc3)cc2[nH]1 (stereo not given) | inactive | 
CC(=O)O[C@]1(C(C)=O)CC[C@H]2[C@@H]3C=C(Cl)C4=CC(=O)[C@@H]5C[C@@H]5[C@]4(C)[C@H]3CC[C@@]21C | inactive | 
COc1c(Cl)c(Cl)c(Cl)c(Cl)c1Cl | inactive | 
COC(=O)c1ccccc1 | inactive | 

Compound | Potency | fluorescence, % of fluorescein
Clc1nc(Cl)c(Cl)c(Cl)c1Cl | inactive | 
CC(C)OB(OC(C)C)OC(C)C | inactive | 
C#C[C@]1(O)CC[C@H]2[C@@H]3CCc4cc(OC)ccc4[C@H]3CC[C@@]21C | inactive | 
CC(C)=CCC/C(C)=C\CO | inactive | 
O=C(Nc1ccc(Cl)cc1)Nc1ccc(Cl)c(Cl)c1 | inactive | 
CN(C)c1nc(N(C)C)nc(N(C)C)n1 |  | 0.0818% [at 18.6 µM] (inactive) and -0.032% [at 3.72 µM] (inactive)
CCOCCOCCO | inactive | 
CCCCOCCOCCO | inactive | 
Cc1c(OCC(F)(F)F)ccnc1CS(=O)c1nc2ccccc2[nH]1 (stereo not given) | inactive | 
CN1C(C(=O)Nc2ccccn2)=C(O)c2ccccc2S1(=O)=O | inactive | 
COC(=O)CCC(=O)OC | inactive | 
O=C(/C=C/C=C/c1ccc2c(c1)OCO2)N1CCCCC1 | inactive | 
COC(=O)C1=C(C)NC(C)=C(C(=O)OCCN(C)Cc2ccccc2)C1c1cccc([N+](=O)[O-])c1 (stereo not given) | inactive | 
Cc1cccc([N+](=O)[O-])c1C | inactive | 
O=C=Nc1ccc(Cc2ccc(N=C=O)cc2)cc1 | inactive | 
CC(C)=CCCC(C)CCO (stereo not given) | inactive | 
CCCC(=O)O | inactive | 
O=C(COc1ccc(Cl)cc1)N1CCN(Cc2ccc3c(c2)OCO3)CC1 | inactive | 
COC(C)COC(C)COC(C)CO (stereo not given) | inactive | 
CCCc1c(OCCCCc2nn[nH]n2)ccc(C(C)=O)c1O | inactive | 
